Source: PubChem (National Center for Advancing Translational Sciences (NCATS))
Hits are enriched below; roughly 21% of the tested compounds scored in any of these assays.
ClpP mod: qHTS Assay for Activators of ClpP; purified B. subtilis ClpP, FRET peptide cleavage, 20 min; AID 651965, 2013; ATP-dependent Clp protease proteolytic subunit (Bacillus subtilis (strain 168)), P80244; 1.9% of 340,000 active; Potency, µM (top dose mostly 57.5 µM), without a hit: at the top dose activity change, negative = active; active = well fitted falling curve with a large enough effect; inconclusive = small, poorly fitted or top-dose-only effect; inactive = no such curve, though single readings can be large or run the other way; also: potency is read from the fitted curve at half-maximal effect; the source files actives as falling curves though it sought activators and does not explain the sign; nearly all actives have a fitted effect of over 65% in size
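ClpP 10 microg/mL final, pH 8 Tris/KCl buffer with BSA, glycerol, Tween-20; compound pinned in; FRET-FV substrate; RT 20 min; Ex320/Em430; ΔFRET vs ADEP 5.8 microM, DMSO, no enzyme.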
IL-1B inflam inh: blocks inflammasome-driven IL-1 beta release; THP-1 LPS/ATP IL-1B secretion, AlphaLISA, 16 h; active compounds read low; 4.7% of 360,000 active; AID 743279; activity change, % at 57.5 µM; in the data active = activity change below about -50%; inconclusive = mostly about -30% to -49%; also: % is scaled to controls: 0 for no effect and ±100 for the full control effect
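Secreted IL-1B measured by AlphaLISA bead assay after 16 h compound exposure of THP-1 cells; compounds (final up to 57.5 uM) added 1 h before LPS (250 ng/mL) and ATP (1.25 mM) stimulation; lower signal means less secretion.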
TDP1 cell CPT: DT40-hTDP1 cell growth loss with CPT. chicken DT40 Tdp1-/-;hTDP1 cells + 20 nM CPT, ATP luminescence, 48 h. Potency, µM (doses to about 46.2 µM), without a hit: at the top dose activity change, negative = growth inhibition, hits mostly inhibitors. 12% of 420,000 active. AID 686979; also: potency is read from the fitted curve at half-maximal effect; % is scaled to controls: 0 for no effect and ±100 for the full control effect; nearly all actives have a fitted effect of over 55% in size
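Chicken DT40 Tdp1-/- cells complemented with human TDP1, 400 cells/well, exposed to compounds plus 20 nM camptothecin for at least 48 h at 37 C; viability read as ATP content by CellTiter-Glo luminescence.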
TDP1 cell noCPT: qHTS for Inhibitors of human tyrosyl-DNA phosphodiesterase 1 (TDP1): qHTS in cells in absence of CPT; 15% of 420,000 active; DT40 Tdp1-/- hTDP1 cells, no CPT, ATP luminescence, 48 h; AID 686978, 2013; Potency, µM (top dose mostly 46.2 µM), for the others: at the highest dose activity change, negative = growth inhibition, actives largely listed as inhibitors; also: potency is read from the fitted curve at half-maximal effect; % is scaled to controls: 0 for no effect and ±100 for the full control effect; nearly all actives have a fitted effect of over 55% in size
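No-CPT arm: Tdp1-/-;hTDP1 DT40 cells (400/well) plus compounds, incubated ≥48 hr at 37 °C. Readout CellTiter-Glo luminescence.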
D3 ag: agonists of human D3 dopamine receptor; P35462; D3R DiscoveRx beta-arrestin cells, luminescence, 90 min; max activation, %; 0.58% of 410,000 active; AID 652048; in the data active = max activation above about 30%; also: 0% is about no effect
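Agonist-mode cell screen: cells plated at 1500/well and incubated overnight at 37 °C, then exposed to library compounds for 90 min at 37 °C. Detection reagent was added for 30–60 min at room temperature, and luminescence was read.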
D3 antag: blocks the human D3 dopamine receptor; P35462; D3R cells, DiscoveRx beta-arrestin luminescence, antagonist mode; active compounds read low; max response, negative = inhibition, %; 2.5% of 360,000 active; in the data active = max response below about -50%; inconclusive = no clear call, values can overlap the other calls; also: % is scaled to controls: 0 for no effect and ±100 for the full control effect
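Cells plated overnight at 1500 cells/well, then exposed to library compounds with dopamine controls for 90 minutes at 37 degrees C. DiscoveRx reagent added for 30–60 minutes at room temperature; luminescence read, quantitative HTS format.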
An asterisk follows results filed as active; i = inactive; ? = inconclusive; · = not tested or not shown. Unless noted, calls follow the shape of the dose curve; as a rule, active = well fitted inhibition curve with a large enough effect; inconclusive = small, poorly fitted or top-dose-only effect; inactive = flat fitted curve, though single readings scatter.

SMILES	ClpP mod	IL-1B inflam inh	TDP1 cell CPT	TDP1 cell noCPT	D3 ag	D3 antag
Cc1ccc2occ(/C=N/NC(N)=S)c(=O)c2c1	1.1%	17.7	?	25.9µM*	-24.5	2.9
Cc1ccc2c(Cl)c(C(=O)NCC(c3ccco3)N3CCCC3)sc2c1 (centres undefined)	0.0%	-7.0	18.4µM*	?	-14.3	1.2
CCCCOC(=O)C1=C(C)Nc2nnnn2C1c1ccccc1Cl (centres undefined)	-1.4%	7.6	?	13µM*	3.3	12.7
CCc1ccc(/C=C2\Oc3cc(OC(=O)N4CCOCC4)ccc3C2=O)cc1	-13.2%	-2.2	?	14.6µM*	2.0	10.2
CN1CCCC(C(=O)C(C#N)c2ccccc2)C1 (centres undefined)	-0.2%	8.5	0.9%	-12.1%	3.5	-19.5
CCc1nc2c(OCc3c(C)noc3C)cccn2c1N(C=O)Cc1ccccc1	-3.5%	0.0	?	20.6µM*	22.8	231.7
O=C(NC1CC(=O)N(c2cccc(F)c2)C1)N1CCN(C(=O)c2ccco2)CC1 (centres undefined)	0.4%	21.7	2.8%	-0.8%	3.1	-10.2
O=C(CN1CCCCC1)Nc1cccc(Oc2ccccc2)c1	0.4%	?	?	?	-3.3	?
Cc1ccc(-n2nc3c(=O)n(CC(=O)NCCC4=CCCCC4)nc(C)c3c2C)cc1	1.0%	1.4	?	?	-3.2	2.0
O=C(CSc1ccccc1)Nc1ccc2sccc2c1	1.2%	-4.9	2.2%	-22.8%	3.2	2.0
O=C(CSc1nc2c(c(C(F)(F)F)n1)CCc1ccccc1-2)NCc1ccco1	13.9%	28.7	16.4µM*	25.9µM*	-1.0	-12.2
C/C(=N\NC(=O)c1nnn(-c2nonc2N)c1CN(C)c1ccccc1)c1ccccn1	0.0%	80.2	4.61µM*	4.61µM*	1.3	7.4
Fc1ccc(OCCOCCN2CCCC2)cc1	·	8.1	0.7%	-13.9%	-11.5	-2.9
COc1ccc(-c2cc(=O)oc3c(C)c(OCC(=O)Nc4cccnc4)ccc23)cc1	-1.1%	36.9	?	-14.7%	19.8	12.4
CC1CCc2c(sc(/N=C/N(C)C)c2C#N)C1 (centres undefined)	·	-63.1*	?	-20.1%	-6.0	3.3
CCN(CC)CCNC(=O)c1c(C)oc2ncn(C)c(=O)c12	-2.5%	·	-23.4%	-8.2%	-15.0	·
COc1ccc(C)cc1Nc1n[n+](-c2ccccc2)c(-c2cc([N+](=O)[O-])cc(OC)c2O)s1	0.4%	7.0	20.6µM*	?	-4.8	1.7
O=C(Cc1c(F)cccc1Cl)Nc1ccc(S(=O)(=O)Nc2nccs2)cc1	·	-9.6	-0.5%	-7.7%	4.5	10.0
Cc1ccc(NC(=O)NCCN2CCCCC2)cc1Cl	·	?	-26.4%	-29.7%	-23.1	-9.3
COc1cc(C2=NOC(C(=O)Nc3ccc(C)cc3)C2)cc(OC)c1OC (centres undefined)	-0.4%	2.4	12.6µM*	11.2µM*	18.2	10.7
CN1C(=O)[C@H](Cc2ccc([N+](=O)[O-])cc2)NC1=S	·	?	?	?	-0.5	24.8
CCCCc1ccc(NC(=O)c2cc(-c3ccc(C)c(F)c3)on2)cc1	-9.0%	·	-3.0%	-8.1%	5.0	·
O=C1CC(c2ccc(O)cc2)Oc2cc(O)cc(O)c21 (centres undefined)	-0.7%	15.7	-17.5%	-3.1%	4.2	6.1
Cc1ccc(CCNC(=O)CN2C(=O)COc3ccc(S(=O)(=O)N4CCCCCC4)cc32)cc1	1.6%	·	16.4µM*	16.4µM*	-11.6	·
COc1cccc(-c2cc3c(-n4cccc4)ncnc3o2)c1	14.1µM*	-2.1	-17.5%	?	0.4	-6.6
SMILES	ClpP mod	IL-1B inflam inh	TDP1 cell CPT	TDP1 cell noCPT	D3 ag	D3 antag
Cc1ccc(CNC(=O)C(=O)NCCC2CCCCN2S(=O)(=O)c2ccccc2)cc1 (centres undefined)	-0.8%	-4.7	?	14.6µM*	-4.0	2.6
Cc1cc(C(=O)N2CCN(C/C=C/c3ccccc3)CC2)cs1	15.8%	1.4	2.8%	-31.1%	24.5	?
OCCOC1CCCc2oc(-c3ccccc3)c(C#CC3(O)CCCCC3)c21 (centres undefined)	4.6%	?	?	?	-1.9	-1.3
Cc1ccc2c(c1)N(C(=O)CCC(=O)NC1CCN(Cc3ccccc3)CC1)CC(C)O2 (centres undefined)	0.9%	-5.9	20.6µM*	?	-15.8	-29.9
Cc1ccc(S(=O)(=O)NCCC(=O)N2CCCCCCC2)cc1	-1.6%	-6.7	-12.0%	?	-4.2	-1.2
CCCCCC(=O)N1C[C@@H](n2cc(-c3ccc(F)cc3)nn2)[C@H](O)C[C@@H]1c1ccccc1	-0.4%	-14.9	?	?	0.6	-21.2
COc1ccc(C(=O)NCC(c2ccco2)N(C)C)cc1S(=O)(=O)NCc1ccc(Cl)cc1 (centres undefined)	-5.8%	2.9	-13.8%	-33.9%	-20.7	-96.5*
COc1ccc(N2CCN(CCCNC(=O)C3COc4ccccc4C3)CC2)cc1 (centres undefined)	-3.1%	·	11.6µM*	16.4µM*	-12.7	·
O=Cc1c2[nH]c3ccccc3c2cc2[nH]c3ccccc3c12	·	·	-5.5%	-9.0%	·	·
NC(CSC(c1ccccc1)(c1ccccc1)c1cccc2ccccc12)C(=O)O (centres undefined)	-1.4%	-50.2*	?	?	-3.4	-6.4
CCN1C(=O)/C(=C/c2cccs2)SC1=Nc1ccc(OC)cc1	-0.6%	-3.3	7.31µM*	4.11µM*	-2.4	18.1
COc1ccccc1-c1nc2c(c(SCc3ccc(F)cc3Cl)n1)Cc1c(CO)cnc(C)c1O2	1.5%	·	1.1%	-4.7%	7.5	·
C1=C/C(=C2/C=Cc3ccccc32)c2ccccc2N1	1.4%	·	?	-93.2%	·	·
O=C(NC(=S)Nn1cnnc1)c1ccccc1Br	1.1%	-8.5	-2.2%	-23.4%	-2.6	-3.5
Cc1ccc(CN2CCN(Cc3cn(C(C)C)c4ccccc34)CC2CCO)o1 (centres undefined)	·	?	?	-24.9%	-10.8	20.9
O=C(NC1CCS(=O)(=O)C1)Oc1ccccc1 (centres undefined)	1.5%	17.6	?	25.9µM*	-4.6	-9.1
COc1ccccc1NC(=O)c1c(-c2ccc(C)cc2)nnc2ccccc12	-0.7%	·	18.4µM*	?	-5.9	·
COc1ccccc1C(=O)NNC(=O)c1nn(Cc2ccccc2)c(=O)c2ccccc12	·	44.4	20.6µM*	?	-14.2	?
CCOc1ccc(C(=O)N(Cc2ccc(OC)cc2)Cc2cc3cc(OC)ccc3[nH]c2=O)cc1	31.6µM*	3.5	-11.4%	-20.1%	17.5	26.5
NNc1ncnc2sc3c(c12)CCC3	-2.3%	75.8	8.2µM*	18.4µM*	-9.7	0.9
